Measurements as given in PubChem BioAssay.
The source made the active and inactive calls. Unless noted, the rule behind the calls is not given here.

Assays:
[1] = system: XIP peptide (Xip251-270) binding; assay: XIP fragment 251-270 binding compounds – biochemical, small-molecule microarray, fluorescence 635/667 nm, 0.1 µg/mL protein, primary screen (AID 1182); conditions: fluorescent protein binding, 635 nm, higher = more signal, called active from +8 up or from −8 down
XIP peptide (Xip251-270) = assay: compounds binding XIP fragment 251-270 – biochemical, small-molecule microarray, fluorescence 635/667 nm, 0.5 µg/mL protein, primary screen (AID 1183); conditions: fluorescence 635 nm, higher = more signal
[2] = blood-stage malaria parasite viability loss – strain 3D7, DAPI fluorescence, 100 nL, primary screen (AID 1184);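 note: parasites grown inside human red blood cells in medium with human serum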; conditions: P. falciparum 3D7 growth, 3 d, higher = more signal
[3] = biological target: Homeobox protein Hox-A13 (Mus musculus) (UniProt Q62424); assay: disruptors of Hoxa13 oligonucleotide interaction – biochemical, fluorescence polarization, labeled oligonucleotide, primary screen (AID 1185); conditions: Hoxa13:DNA binding, 15 min, higher = more signal, called active from +8 up or from −8 down
Chain of Homeobox protein Hox-A13 (Mus musculus) (Q62424 whole entry, looked up): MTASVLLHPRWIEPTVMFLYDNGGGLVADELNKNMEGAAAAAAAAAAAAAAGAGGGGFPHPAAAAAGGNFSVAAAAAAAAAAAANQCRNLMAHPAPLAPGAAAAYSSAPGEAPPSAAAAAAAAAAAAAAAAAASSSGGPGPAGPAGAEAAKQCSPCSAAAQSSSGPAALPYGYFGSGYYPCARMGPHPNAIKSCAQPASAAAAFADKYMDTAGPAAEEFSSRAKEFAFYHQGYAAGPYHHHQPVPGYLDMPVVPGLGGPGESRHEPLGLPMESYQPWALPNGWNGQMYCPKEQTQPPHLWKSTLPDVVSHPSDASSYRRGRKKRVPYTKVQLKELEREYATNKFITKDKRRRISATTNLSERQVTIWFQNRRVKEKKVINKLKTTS

[4] = blockers of DNA damage checkpoint Chk1 activation – imaging, HeLa, hydroxyurea, phospho-Chk1 antibody, percent positive cells, primary screen (AID 1186); conditions: hydroxyurea-induced phospho-Chk1 immunofluorescence imaging, higher = more signal
[5] = blockers of DNA damage checkpoint Chk1 activation – imaging, HeLa, hydroxyurea, phospho-Chk1 nuclear intensity, primary screen (AID 1187); conditions: hydroxyurea-induced phospho-Chk1 immunofluorescence imaging, higher = more signal

| Structure (SMILES) | composite z-score [1] | composite z-score (XIP peptide (Xip251-270)) | z-score [2] | z-score [3] | z-score [4] | z-score [5] |
| --- | --- | --- | --- | --- | --- | --- |
| CN1C(=O)C2C=CC(C(O)c3ccc(Br)cc3)N(Nc3ccccc3)C2C1=O (centres undefined) | -0.115 (inactive) | 0.0244 | 0.672 | -1.23 (inactive) | 0.247 (inactive) | -0.122 (inactive) |
| O=C1OCC=C[C@H]2OC34C=CCN(Cc5ccccc5)C(=O)[C@H]3N(CCCO)C(=O)[C@@H]4[C@@H]12 (some centres undefined) | 1.09 (inactive) | 0.212 | -1.89 | -4.31 (inactive) | -1.44 (inactive) | -0.938 (inactive) |
| CC1CC/C=C\[C@H]2OC34C=CCN(c5ccc6ccccc6c5)C(=O)[C@H]3N(CCCCCO)C(=O)[C@@H]4C2C(=O)O1 (some centres undefined) | 1.37 (inactive) | -0.165 | -0.0643 | -6.06 (inactive) | 0.549 (inactive) | -0.382 (inactive) |
| [N-]=[N+]=Nc1ccccc1[C@@H]1OC(c2ccc(OCCCO)cc2)=N[C@]1(CCS(=O)(=O)c1ccccc1)C(=O)N1CCCCC1 | 1.32 (inactive) | 0.574 | -2.23 | -2.67 (inactive) | 0.0919 (inactive) | -0.121 (inactive) |
| COCCOC(=O)N1C(=O)[C@@]2(c3cc(C#CCC(C(=O)OC)C(=O)OC)ccc31)[C@H](c1ccc(OCCO)cc1)N1[C@H](c3ccccc3)[C@H](c3ccccc3)OC(=O)[C@H]1[C@@H]2C(=O)NC[C@H](O)c1ccccc1 | 0.234 (inactive) | 0.851 | -2.16 | 0.738 (inactive) | -0.411 (inactive) | -0.397 (inactive) |
| Cc1ccc(N2C(=O)c3ccccc3[C@@H](C(=O)NC(C)C)[C@@H]2c2ccc(CO)cc2)nc1 | 0.262 (inactive) | 0.82 | 0.679 | -1.68 (inactive) | 0.364 (inactive) | 0.43 (inactive) |
| CN1C(=O)C2C(C1=O)C1C=C(c3ccc(CO)cc3)C2C(C2CC2)N1Cc1sc2ccccc2c1Cl (centres undefined) | 0.406 (inactive) | 0.745 | -1.9 | -3.23 (inactive) | 0.21 (inactive) | 0.442 (inactive) |
| C=C(COC)C(=O)CC[C@@H](OC(=O)c1ccccc1-c1ccccc1C(=O)O)c1ccc(CO)o1 | -0.5 (inactive) | 0.633 | 1.47 | -4.32 (inactive) | 1.37 (inactive) | 0.477 (inactive) |
| CC(c1ccccc1)C(O)C1C=CC2C(=O)N(c3ccccc3)C(=O)C2N1Nc1ccccc1F (centres undefined) | -0.093 (inactive) | 0.583 | -0.436 | -1.51 (inactive) | -0.123 (inactive) | 0.104 (inactive) |
| COC(=O)[C@@]1(Cc2ccc(OC)cc2)[C@H]2c3cc(C(=O)N4CCCC4)n(CCc4ccccn4)c3C[C@H]2CN1C(=O)c1ccccc1 | 0.679 (inactive) | 0.864 | -1.77 | -5.3 (inactive) | -0.235 (inactive) | -0.224 (inactive) |
| Cc1ccc(C(C)CC(O)C2C=CC3C(=O)NC(=O)C3N2Nc2ccccn2)o1 (centres undefined) | 0.673 (inactive) | 0.881 | 0.281 | -2.14 (inactive) | 0.333 (inactive) | 0.0304 (inactive) |
| [N-]=[N+]=NCc1ccccc1[C@@H]1OC(c2ccc(OCCCO)cc2)=N[C@]1(Cc1ccccc1)C(=O)O | 0.078 (inactive) | 0.859 | 0.615 | -4.89 (inactive) | 0.412 (inactive) | 0.595 (inactive) |
| CCCNC(=O)[C@@]1(C)c2ccccc2C(=O)N(Cc2ccc(OC(F)(F)F)cc2)[C@H]1c1ccc(CO)cc1 | 0.689 (inactive) | 0.794 | -0.775 | -3.32 (inactive) | -0.374 (inactive) | -0.473 (inactive) |
| COCCOC(=O)N1C(=O)[C@@]2(c3cc(C#Cc4ccc(OC)cc4)ccc31)[C@H](C(N)=O)[C@H]1C(=O)O[C@H](c3ccccc3)[C@H](c3ccccc3)N1[C@@H]2c1ccc(O)cc1 | -0.0197 (inactive) | 0.0645 | -1.69 | 2.03 (inactive) | -0.0863 (inactive) | 0.243 (inactive) |
| C=CCC(OC(C)=O)[C@@H]1[C@@H](N(Cc2cc3ccccc3o2)C(=O)c2ccc(-c3ccccc3)cc2)c2cc(OCCCO)ccc2N1C(=O)Cc1ccc2ccccc2c1 (some centres undefined) | -0.317 (inactive) | -0.269 | -0.835 | -0.738 (inactive) | 0.485 (inactive) | 0.467 (inactive) |
| C=CC[C@]1(C(=O)NCCN2CCOCC2)N=C(c2ccc(OCCCO)cc2)O[C@H]1c1ccccc1N=[N+]=[N-] | 3.25 (inactive) | 0.819 | -2.27 | -3.35 (inactive) | -0.56 (inactive) | -0.265 (inactive) |
| CN(C)CCCC[C@@H]1NC(=O)[C@@H]2C[C@H](C(=O)NCc3ccc(F)cc3)[C@H](c3cccc(OCCO)c3)N2C1=O | 0.658 (inactive) | 0.813 | -0.459 | -3.36 (inactive) | 0.445 (inactive) | 0.314 (inactive) |

| Structure (SMILES) | composite z-score [1] | composite z-score (XIP peptide (Xip251-270)) | z-score [2] | z-score [3] | z-score [4] | z-score [5] |
| --- | --- | --- | --- | --- | --- | --- |
| O=C(CS)NCCCCCCNC(=O)[C@H]1C[C@H]2C(=O)N3CCC[C@H]3C(=O)N2[C@H]1c1ccc(O)cc1 | 0.573 (inactive) | 0.646 | -0.38 | -2.8 (inactive) | -0.508 (inactive) | -0.19 (inactive) |
| C=C[C@H](C)[C@H](OC(=O)Nc1ccc(OC)cc1)c1ccc(O)c2ccccc12 | 0.79 (inactive) | -0.147 | -0.767 | -4.27 (inactive) | -0.33 (inactive) | -0.382 (inactive) |
| C=CCC(OC(C)=O)[C@@H]1[C@@H](N(Cc2cc3ccccc3o2)C(=O)c2ccc(C)cc2)c2cc(OCCCO)ccc2N1C(=O)c1ccc(-c2ccccc2)cc1 (some centres undefined) | -0.28 (inactive) | -0.294 | -2.58 | -0.468 (inactive) | -1.19 (inactive) | -1.05 (inactive) |
| CCCCN1CC=CC23O[C@@H]4C=CCCOC(=O)C4[C@H]2C(=O)N(CCCO)[C@@H]3C1=O (some centres undefined) | -0.687 (inactive) | -0.624 | -1.74 | -3.72 (inactive) | -0.0781 (inactive) | -0.559 (inactive) |
| COC(=O)c1c(CC[C@@H](CO)NC(=O)Nc2ncn[nH]2)oc(C(=O)Cc2ccccc2)c1C(=O)OC | 0.782 (inactive) | 0.883 | 0.654 | -2.98 (inactive) | 0.498 (inactive) | -0.15 (inactive) |
| CO[C@H]1O[C@H](CO)[C@@H](OC(=O)Nc2ccc3c(c2)OCO3)[C@H](OC(=O)Nc2ccc3c(c2)OCO3)[C@H]1OC(=O)Nc1ccc2c(c1)OCO2 | 2.3 (inactive) | 0.842 | -2.1 | -4.78 (inactive) | -0.134 (inactive) | 0.245 (inactive) |
| COC(=O)[C@@]1(Cc2ccc(F)cc2)[C@H]2c3cc(C(=O)N(C)C)n(Cc4ccccn4)c3C[C@H]2CN1C(=O)c1ccccc1 | -0.0593 (inactive) | 0.352 | -0.393 | -5.64 (inactive) | 0.412 (inactive) | 0.427 (inactive) |
| COc1ccc([Si](C)(C)[C@@H]2[C@@H](CCO)O[C@]3(C(=O)N(Cc4cccc(N(C=O)c5ccccc5)c4)c4ccccc43)[C@H]2C)cc1 | 1.31 (inactive) | 0.675 | -2.51 | -0.551 (inactive) | -0.79 (inactive) | -0.438 (inactive) |
| CC(C)C[C@@H]1NC(=O)[C@@H]2C[C@H](C(=O)NCCCCN(C)C)[C@H](c3ccc(O)cc3)N2C1=O | -0.0862 (inactive) | 0.937 | -0.06 | -1.49 (inactive) | 0.326 (inactive) | 0.219 (inactive) |
| CCN(CC)c1ccc(N2CC=CC34O[C@@H]5C=CCOC(=O)[C@@H]5[C@H]3C(=O)N(CCCCCO)[C@@H]4C2=O)cc1 (some centres undefined) | 0.614 (inactive) | -0.982 | -0.232 | -5.05 (inactive) | -0.23 (inactive) | -0.33 (inactive) |
| C=CCC(OC(C)=O)[C@@H]1[C@@H](N(Cc2cc3ccccc3o2)C(=O)c2cccc3ccccc23)c2cc(OCCCO)ccc2N1C(=O)Cc1ccc(OC)cc1 (some centres undefined) | 0.1 (inactive) | -0.208 | -2.37 | -3.31 (inactive) | 0.821 (inactive) | 0.775 (inactive) |
| O=C1C2C=CC(C(O)c3ccc(B(O)O)cc3)N(Nc3ccc([N+](=O)[O-])cc3)C2C(=O)N1c1ccccc1 (centres undefined) | 0.432 (inactive) | 0.208 | 1.18 | -1.63 (inactive) | -0.169 (inactive) | -0.219 (inactive) |
| O=C1[C@H]2C=C(Br)[C@H](C[C@@H]2OCCOCCO)[C@@]12CO2 | -0.0844 (inactive) | 0.798 | -0.334 | -0.559 (inactive) | -0.051 (inactive) | -0.0596 (inactive) |
| O=C1c2ccccc2[C@](Cc2ccccc2I)(C(=O)O)[C@H](c2ccc(CO)cc2)N1Cc1ccccc1C(F)(F)F | 0.185 (inactive) | 0.506 | 0.33 | -5.85 (inactive) | -0.344 (inactive) | -0.572 (inactive) |
| CCCC[C@H]1OB(O)C[C@H]2C1=C(COc1ccccc1)C[C@H]1C(=O)N(Cc3ccccc3)C(=O)[C@H]12 | -0.0195 (inactive) | -0.0475 | 0.589 | -6.65 (inactive) | 0.0918 (inactive) | 0.206 (inactive) |
| COC(=O)[C@@]1(Cc2ccccc2)[C@H]2c3cc(C(=O)N(C)C)n(Cc4cc(F)c(F)c(F)c4)c3C[C@H]2CN1C(=O)c1ccccc1 | -0.218 (inactive) | 0.0006 | -1.52 | -4 (inactive) | -0.217 (inactive) | -0.227 (inactive) |
| C#C[C@H](O[Si](C#CCCCCCC)(C(C)C)C(C)C)c1ccccc1 | 0.0004 (inactive) | -0.113 | -1.32 | -1.2 (inactive) | -0.0616 (inactive) | -0.0839 (inactive) |
